Data on 15 compounds can be found in PubChem BioAssay (NCATS).

Values without a mark were called inactive. Results filed as inconclusive are left out. Active and inactive are the calls of the source. Unless noted, calls come from the whole dose curve; as a rule, active = well fitted curve in either direction with a large enough effect (not every such curve was filed as active); inconclusive = small, poorly fitted or top-dose-only effect, or another doubt; inactive = flat fitted curve, though single readings scatter. Where only a bound is given, the exact number is not on record here.

In test [1] the target is Lysosomal acid glucosylceramidase (Homo sapiens) (UniProt P04062). Description: Glucocerebrosidase-p2 (AID 348; in the data active = potency below about 10 µM; note: potency is the fitted concentration of half-maximal effect). To be noted: purified GBA, blue fluorogenic substrate, 40 min. The procedure, abridged: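 Normal human glucocerebrosidase (0.2 nM) with blue fluorogenic substrate (80 uM final) in citrate/phosphate pH 5.9 with 10mM sodium taurocholate, 0.01% tween-20; 40 min RT, NaOH/glycine stop; fluorescence Ex 365/Em 440; AC50 from a titration from 0.6 nM upwards.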
Chain of Lysosomal acid glucosylceramidase (Homo sapiens) (P04062 whole entry, looked up): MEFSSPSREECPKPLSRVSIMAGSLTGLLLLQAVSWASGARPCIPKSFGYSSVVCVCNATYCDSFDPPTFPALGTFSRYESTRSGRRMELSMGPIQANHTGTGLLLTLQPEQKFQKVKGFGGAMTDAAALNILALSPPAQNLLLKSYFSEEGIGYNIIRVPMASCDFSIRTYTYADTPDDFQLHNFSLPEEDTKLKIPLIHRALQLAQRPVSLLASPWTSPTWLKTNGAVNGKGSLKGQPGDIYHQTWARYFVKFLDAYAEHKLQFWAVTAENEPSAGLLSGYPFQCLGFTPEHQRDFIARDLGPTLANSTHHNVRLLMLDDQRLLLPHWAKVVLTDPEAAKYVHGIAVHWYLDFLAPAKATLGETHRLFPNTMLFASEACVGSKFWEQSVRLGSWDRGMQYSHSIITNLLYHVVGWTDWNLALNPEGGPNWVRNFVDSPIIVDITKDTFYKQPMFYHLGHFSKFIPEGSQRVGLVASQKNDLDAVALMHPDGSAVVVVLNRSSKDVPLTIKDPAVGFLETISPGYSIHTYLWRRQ

A short description of test [2]: AP1 Signaling Pathway (AID 357).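 Note: ME-180 reporter cells stimulated with EGF at its EC50 level; % is set by controls: 0 for no effect and ±100 for the full control effect.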 To be noted: ME-180 AP-1-bla reporter, EGF-induced, beta-lactamase ratio, 5 h; at 7.69 µM (top of the series) unless noted. The procedure, abridged:
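AP-1-bla ME-180 cells, Opti-MEM + 0.5% dialyzed FBS, plated overnight 37 °C. Cpd titration + EC50 EGF, 5 h 37 °C. CCF4 2.5 h RT; ex 405, em 460/530 ratio → %activity, AC50.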

Test [3] has as its target Cytochrome P450 1A2 (Homo sapiens) (UniProt P05177). Description: p450-cyp1a2 (AID 410; calls by dose curve; note: potency is the fitted concentration of half-maximal effect). To be noted: recombinant CYP1A2, luciferin-ME demethylation, luminescence; series mostly up to 11.4 µM. The gist of the method:
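Read-out is luminescence from luciferin produced by CYP1A2 demethylation of Luciferin-ME (100uM, at Km). Detection reagent stopped the 60 min NADPH-dependent reaction; signals were normalized to 57 uM furafylline.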

The nature of test [4]: NFAT Signaling Pathway (AID 444).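 Note: carbachol stimulus at about its EC50 of 1 µM final; % is set by controls: 0 for no effect and ±100 for the full control effect.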 To be noted: Jurkat NFAT-bla M1, carbachol, beta-lactamase ratio, 5 h; at 7.69 µM (top of the series) unless noted. The procedure, abridged:
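Jurkat cells carrying an NFAT-driven β-lactamase reporter and co-transfected muscarinic M1 receptor were treated with compound plus carbachol (1 uM final, an EC50 level) for 5 h at 37 °C. CCF4 loading followed for 1 h at RT; 460/530 nm ratio gave %activity.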

The nature of test [5]: Stat Signaling Pathway (AID 446).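 Note: ME-180 cervical cancer cells given 40 pM IL-6 alongside compound; SIE-controlled beta-lactamase reporter measured as 460/530 nm FRET emission ratio; % is set by controls: 0 for no effect and ±100 for the full control effect.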 To be noted: ME-180 SIE beta-lactamase reporter, IL-6 stimulated, 5 h; at 7.69 µM (top of the series) unless noted. The gist of the method: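 Normalization used AC90 stimulation (300 pM IL-6) and AC90 inhibition (125 nM pan-JAK inhibitor at 40 pM IL-6). The underlying signal is SIE-driven beta-lactamase in ME-180 cells after 5 h IL-6 exposure with compound.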

In test [6] the target is Glucocorticoid receptor (Homo sapiens) (UniProt P04150). The test is described as follows: GR-GFP Redistribution (AID 450;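 active = compounds whose dose series gives a full or clear partial fitted curve of increased nuclear translocation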; note: potency is the fitted concentration of half-maximal effect). To be noted: U2OS GR-GFP nuclear translocation, laser cytometry, 2 h.
Chain of Glucocorticoid receptor (Homo sapiens) (P04150 whole entry, looked up, the tested form may be a part): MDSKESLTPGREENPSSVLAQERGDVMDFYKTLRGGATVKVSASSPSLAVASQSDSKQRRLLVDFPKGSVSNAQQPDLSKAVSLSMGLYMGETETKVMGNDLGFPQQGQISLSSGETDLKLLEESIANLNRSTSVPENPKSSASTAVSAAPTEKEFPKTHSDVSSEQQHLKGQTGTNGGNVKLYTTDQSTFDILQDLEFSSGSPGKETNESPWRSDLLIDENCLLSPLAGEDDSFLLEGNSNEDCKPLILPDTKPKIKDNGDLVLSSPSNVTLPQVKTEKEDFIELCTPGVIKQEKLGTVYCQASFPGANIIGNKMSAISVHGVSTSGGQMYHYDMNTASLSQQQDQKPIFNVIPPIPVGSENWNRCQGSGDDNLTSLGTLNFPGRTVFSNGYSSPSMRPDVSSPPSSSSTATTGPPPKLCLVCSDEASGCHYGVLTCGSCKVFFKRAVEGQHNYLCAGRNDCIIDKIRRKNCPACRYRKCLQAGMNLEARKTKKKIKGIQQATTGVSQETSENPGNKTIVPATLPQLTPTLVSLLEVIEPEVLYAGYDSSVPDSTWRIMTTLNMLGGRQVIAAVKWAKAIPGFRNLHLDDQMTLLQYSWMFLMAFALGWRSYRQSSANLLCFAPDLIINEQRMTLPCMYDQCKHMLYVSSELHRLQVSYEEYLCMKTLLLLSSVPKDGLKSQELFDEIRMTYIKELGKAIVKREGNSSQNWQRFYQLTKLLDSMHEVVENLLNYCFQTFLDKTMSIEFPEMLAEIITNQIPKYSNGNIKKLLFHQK
Test [7] has the same target. Description: GR-EFC Redistribution (AID 451; calls by dose curve; note: potency is the fitted concentration of half-maximal effect). To be noted: CHO-K1 GR-EFC translocation, beta-gal luminescence, 2 h. The gist of the method: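 CHO-K1 cells stably expressing nuclear-localized β-gal enzyme acceptor and GR fused C-terminally to the enzyme donor fragment; ligand-driven nuclear translocation restores β-gal by complementation. Compounds titrated up to 46 uM final, 2 h at 37 °C; luminescence read.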

In test [8] the target is Mitogen-activated protein kinase 10 (Mus musculus) (UniProt Q61831). The test is described as follows: JNK3 AlphaScreen Assay (AID 530).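 Note: kinase came from lysate of stimulated human HepG2 cells; % is set by controls: 0 for no effect and ±100 for the full control effect.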 To be noted: JNK3 lysate, c-Jun phosphorylation; series mostly up to 11.4 µM. The gist of the method: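 Biotinylated GST-cJun(1-79) served as substrate for JNK3 in HepG2 lysates stimulated with IL-1beta and TNF-alpha. ATP was 10 uM final, pH 7.6. Ser73 phosphorylation was quantified by AlphaScreen (680 nm excitation).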
Background: Alpha assays give light when donor and acceptor beads are brought close together.

Test [9] has as its target 3',5'-cyclic-AMP phosphodiesterase 4B (Homo sapiens) (UniProt Q07343). Description: qHTS Assay for Inhibitors of PDE-IV (AID 607; active = well fitted activation curve with a large enough effect in the main read-out, with a control signal flat, not every such curve was filed as active; note: % of control where 0% means no effect). To be noted: HEK293 ACTOne CNG channel cells, membrane potential fluorescence; series mostly up to 22.9 µM. The gist of the method: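 HEK293 ACTOne cells with CNG channel (1000/well), endogenous PDE4; membrane potential dye, compounds up to 22.9 uM final. Fluorescence Ex 535/Em 590; RO 20-1724 (100 uM final) as reference.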
A general note: qHTS replaces the single test concentration by a dilution series.

Test [10] addresses Cytochrome P450 2C19 (Homo sapiens) (UniProt P33261). The test is described as follows: qHTS Assay for Inhibitors and Substrates of Cytochrome P450 2C19 (AID 899; active = well fitted inhibition curve with a large enough effect; note: nearly all actives have a fitted effect of over 60% in size; note: potency is the fitted concentration of half-maximal effect). To be noted: recombinant CYP2C19, luciferin-H EGE luminescence; series mostly up to 11.4 µM. The gist of the method:
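NADPH-dependent conversion of Luciferin-H EGE (10uM, at KM) by 5nM enzyme in 50mM KPO4, 60 min at 37C following 10 min compound preincubation. Stopped with luciferin detection buffer; luminescence read after 20 min.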

Test [11] is described as follows: qHTS Assay for Identification of Small Molecule Agonists for Hypoxia Response Element Signaling Pathway (AID 914; active = well fitted activation curve with a large enough effect in the signal ratio, with a control signal flat, not every such curve was filed as active; the % refers to the signal ratio; note: % of control where 0% means no effect). To be noted: ME-180 (cervical carcinoma) HRE-bla reporter, beta-lactamase ratio, CoCl2, 17 h; activation: active compounds read high. The procedure, abridged: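 Cells were plated overnight, pin-dosed with compound in a titration series, co-stimulated with EC50 CoCl2 and incubated 17 hours at 37 degrees Celsius. CCF4 substrate was then loaded, and AC50 values came from the 460nm/530nm ratio.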

Chain of 3',5'-cyclic-AMP phosphodiesterase 4B (Homo sapiens) (Q07343 whole entry, looked up): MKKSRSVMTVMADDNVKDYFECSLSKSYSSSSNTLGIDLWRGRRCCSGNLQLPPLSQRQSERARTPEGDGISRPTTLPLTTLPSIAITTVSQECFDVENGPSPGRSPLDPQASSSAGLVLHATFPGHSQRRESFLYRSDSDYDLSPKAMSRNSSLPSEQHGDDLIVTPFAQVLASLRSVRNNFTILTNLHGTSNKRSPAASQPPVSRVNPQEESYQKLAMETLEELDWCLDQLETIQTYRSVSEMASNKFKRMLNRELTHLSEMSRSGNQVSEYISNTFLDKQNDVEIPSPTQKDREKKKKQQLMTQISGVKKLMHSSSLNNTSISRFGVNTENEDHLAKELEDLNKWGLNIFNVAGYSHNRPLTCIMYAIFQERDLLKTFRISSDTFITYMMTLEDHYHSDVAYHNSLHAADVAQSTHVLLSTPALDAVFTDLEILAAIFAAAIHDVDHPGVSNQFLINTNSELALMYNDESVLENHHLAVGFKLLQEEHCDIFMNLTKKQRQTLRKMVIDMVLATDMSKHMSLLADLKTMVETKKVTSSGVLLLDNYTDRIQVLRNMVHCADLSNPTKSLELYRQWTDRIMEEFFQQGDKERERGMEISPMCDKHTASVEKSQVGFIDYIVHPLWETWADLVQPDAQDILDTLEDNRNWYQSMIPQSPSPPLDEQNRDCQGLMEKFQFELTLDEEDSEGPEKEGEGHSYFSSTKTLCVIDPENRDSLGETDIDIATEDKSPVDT
Chain of Cytochrome P450 1A2 (Homo sapiens) (P05177 whole entry, looked up): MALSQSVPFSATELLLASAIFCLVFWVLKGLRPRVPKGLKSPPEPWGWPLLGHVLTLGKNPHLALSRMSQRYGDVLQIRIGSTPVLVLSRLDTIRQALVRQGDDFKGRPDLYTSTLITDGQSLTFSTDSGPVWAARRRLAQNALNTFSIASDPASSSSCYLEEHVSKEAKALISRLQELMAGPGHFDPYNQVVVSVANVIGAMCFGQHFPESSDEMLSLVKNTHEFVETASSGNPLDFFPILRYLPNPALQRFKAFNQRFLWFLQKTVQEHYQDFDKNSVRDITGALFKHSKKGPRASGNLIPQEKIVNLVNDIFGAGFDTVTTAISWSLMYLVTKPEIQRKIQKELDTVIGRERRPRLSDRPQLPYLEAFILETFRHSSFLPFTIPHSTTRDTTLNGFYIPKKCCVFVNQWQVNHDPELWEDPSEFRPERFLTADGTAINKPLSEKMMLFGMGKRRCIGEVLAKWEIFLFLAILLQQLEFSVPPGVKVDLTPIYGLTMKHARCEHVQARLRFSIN
Chain of Cytochrome P450 2C19 (Homo sapiens) (P33261 whole entry, looked up): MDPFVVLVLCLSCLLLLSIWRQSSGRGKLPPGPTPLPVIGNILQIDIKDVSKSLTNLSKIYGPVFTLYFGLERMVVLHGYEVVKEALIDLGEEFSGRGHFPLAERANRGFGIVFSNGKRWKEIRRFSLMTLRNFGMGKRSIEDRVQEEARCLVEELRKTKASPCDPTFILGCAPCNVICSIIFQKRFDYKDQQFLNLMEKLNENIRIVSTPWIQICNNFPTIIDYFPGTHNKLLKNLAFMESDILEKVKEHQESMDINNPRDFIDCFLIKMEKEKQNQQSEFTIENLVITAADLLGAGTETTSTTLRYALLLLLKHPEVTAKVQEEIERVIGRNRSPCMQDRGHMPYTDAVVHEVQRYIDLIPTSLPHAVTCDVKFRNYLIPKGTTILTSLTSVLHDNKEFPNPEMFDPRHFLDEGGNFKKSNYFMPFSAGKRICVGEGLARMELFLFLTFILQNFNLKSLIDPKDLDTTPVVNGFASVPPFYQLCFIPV

As to `N#C[C@@H](N=Nc1ccccc1C(=O)O)C(N)=O`, the Potency was greater than 11.4 µM in [1], greater than 46 µM in test [6] and greater than 9.22 µM in [7]. In addition, the figures for the activity change, negative = inhibition in test [2] and in test [4] were 9.26% and -8.71%, respectively. For the same compound, the Potency result in [3], in [8], in test [9] and in [10] was “inactive” in each case. The activity, negative = inhibition in [5] is -29.4%.
For `Cn1c(=O)c2c(nc(NCCNc3nc4c(c(=O)n(C)c(=O)n4C)n3C)n2C)n(C)c1=O`, the Potency is greater than 11.4 µM in test [1], greater than 46 µM in test [6] and greater than 9.22 µM in [7]. The activity change, negative = inhibition in test [2] was 4.17%; in test [4] it was 8.54%. Besides, the Potency result in test [3], in test [8], in [9] and in [10] was “inactive” throughout. Moreover, the activity, negative = inhibition in [5] was 14.6%.
`Cn1c(=O)c2[nH]c(CCCCC(=O)O)nc2n(C)c1=O`: the Potency in test [1] is greater than 11.4 µM; in [3], 0.794 µM (active); in [6], greater than 46 µM; in test [7], greater than 9.22 µM. Besides, the activity change, negative = inhibition was 1.28% in [2] and 6.73% in test [4]. For the same compound, in test [5], the activity, negative = inhibition is 1.27%. Moreover, the Potency entry in test [8], in test [9] and in test [10] was “inactive” in each case.
As for `O=C(O)C1CC2(C1)CC(C(=O)O)C2` (stereo not given), the Potency is greater than 11.4 µM in test [1], greater than 46 µM in [6] and greater than 9.22 µM in test [7]. Also, the activity change, negative = inhibition in [2] was 1.62%; in [3], -6.3% [at 2.29 µM]; in test [4] it was 10.7%. The activity, negative = inhibition in test [5] is 12.7%. Also, the Potency entry in test [8], in test [9] and in test [10] was “inactive” throughout.
Consider `O=C(O)CCSCc1ccccc1`, for which the Potency is greater than 11.4 µM in test [1], greater than 46 µM in [6] and greater than 9.22 µM in test [7]. For the same compound, the figures for the activity change, negative = inhibition in test [2] and in [4] were 4.81% and -0.126%, respectively. For the same compound, the Potency result in [3], in test [8], in test [9] and in test [10] was “inactive” each time. In addition, the activity, negative = inhibition in [5] was -0.355%.
Take `COc1ccc2cc(C(=O)CCC(=O)O)ccc2c1`: the Potency in test [1] is greater than 11.4 µM; in test [3], 0.794 µM (active); in test [6], greater than 46 µM; in test [7], greater than 9.22 µM; in test [10] it was 2 µM (active). The activity change, negative = inhibition in test [2] was 1.75%; in test [4] it was 19.6%. Also, the activity, negative = inhibition in [5] was 6.44%. Also, the Potency result in test [8] and in test [9] was “inactive” throughout.
Consider `O=C1c2ccccc2C(=O)N1CCCSc1ccccc1`, for which the Potency in test [1] was greater than 11.4 µM; in test [3], 1 µM (active); in [6], greater than 46 µM; in test [7], greater than 9.22 µM; in test [10] it was 0.631 µM (active). Further, the activity change, negative = inhibition in test [2] was -13.4%; in [4], 1.88%. Moreover, the activity, negative = inhibition in test [5] is -7.77%. In addition, the Potency entry in test [8] and in [9] was “inactive” in each case.
Turning to `CCCCSCc1nc2nc(Cl)c(Cl)nc2[nH]1`, the Potency was greater than 11.4 µM in [1]; 3.16 µM (active) in test [3]; greater than 46 µM in test [6]; greater than 9.22 µM in test [7]; 2 µM (active) in test [10]. The activity change, negative = inhibition in test [2] was -2.19%; in [4], -24.8%. For the same compound, the activity, negative = inhibition in [5] is -21.2%. Also, the Potency result in test [8] and in [9] was “inactive” throughout.
Turning to `Cc1c(C(=O)O)nc(/C=C\C(=O)O)[nH]c1=O`, the results for the Potency in test [1], in [6] and in test [7] were greater than 11.4 µM, greater than 46 µM and greater than 9.22 µM, respectively. Besides, the activity change, negative = inhibition in [2] was 11.1%; in test [4] it was 3.17%. In addition, the Potency result in test [3], in [8] and in test [9] was “inactive” throughout. Moreover, the activity, negative = inhibition in test [5] is 21.1%. The activation in test [11] is 12.3%.
For the compound `N#CC(C#N)=CNCCN1CCN(C=C(C#N)C#N)CC1`, the Potency in test [1] was greater than 11.4 µM; in [6], greater than 46 µM; in test [7], greater than 9.22 µM. The activity change, negative = inhibition in test [2] was 2.96%; in [3], -15.5% [at 2.29 µM]; in [4] it was 2.39%. Also, in [5], the activity, negative = inhibition was 3.44%. The Potency result in test [8], in test [9] and in test [10] was “inactive” in each case.
For the compound `NC(=O)C[C@H](N)C(N)=O`, the Potency was greater than 11.4 µM in [1], greater than 46 µM in test [6] and greater than 9.22 µM in test [7]. Further, the activity change, negative = inhibition in test [2] is -1.63%; in test [4], 12.4%. Moreover, the Potency entry in [3], in test [8] and in test [9] was “inactive” throughout. Moreover, in test [5], the activity, negative = inhibition is 2.81%. In addition, the activation in test [11] was 9.57%.
Turning to `O=C(O)/C=C\C(=O)Nc1ccccn1`, the figures for the Potency in test [1], in [6] and in test [7] were greater than 11.4 µM, greater than 46 µM and greater than 9.22 µM, respectively. In addition, the activity change, negative = inhibition in test [2] was 1.01%; in test [4], 11.9%. The Potency result in test [3], in test [8] and in test [9] was “inactive” in each case. Further, in test [5], the activity, negative = inhibition was -1.9%. Moreover, the activation in test [11] is 4.82%.
Regarding `CCO[P@]1(=O)OC[C@@H]2O[C@H](n3cnc4c(N)ncnc43)[C@H](O)[C@@H]2O1`, the Potency in [1] is greater than 11.4 µM; in test [6] it was greater than 46 µM; in test [7] it was greater than 9.22 µM. The figures for the activity change, negative = inhibition in [2], in [3] and in test [4] were -10.8%, -15.6% [at 2.29 µM] and 4.19%, respectively. Besides, in test [5], the activity, negative = inhibition is -5.06%. Besides, the Potency entry in [8] and in test [9] was “inactive” throughout. The activation in test [11] was 10.2%.
Regarding `O=C(Nc1ccc2ncccc2c1)Nc1ccc2ncccc2c1`, the Potency in test [1] is greater than 11.4 µM; in [6] it was greater than 46 µM; in test [7], greater than 9.22 µM. Also, the figures for the activity change, negative = inhibition in test [2], in test [3] and in [4] were -16.2%, -28.5% [at 2.29 µM] and 21.4%, respectively. Also, in [5], the activity, negative = inhibition was -14.3%. Further, the Potency entry in test [8] and in test [9] was “inactive” each time. Further, in test [11], the activation was -12.2%.
For the compound `NC(=O)Nc1n[nH]c(-c2ccccc2)n1`, the Potency is greater than 11.4 µM in test [1], 3.16 µM (active) in test [3], greater than 46 µM in test [6] and greater than 9.22 µM in [7]. Besides, the activity change, negative = inhibition was 4.22% in test [2] and -3.57% in test [4]. Besides, the activity, negative = inhibition in test [5] was 2.91%. For the same compound, the Potency result in test [8] and in test [9] was “inactive” each time. Moreover, in test [11], the activation was 12.6%.
